High-throughput results from PubChem BioAssay.
CYP2C9 activ: human CYP2C9 activators, primary screen, biochemical, luminescence. Cytochrome P450 2C9 (Homo sapiens), P11712. recombinant CYP2C9, luciferin-H conversion; hits give high values; factor 1 = untreated enzyme, 0 = blocked. activation factor at 5 µM. hit rate 1.4% among 96,000;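 active = activation factor of 2 or more for CYP2C9 at a 5 µM dose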
CYP2C9 inh: blockers of cytochrome P450 2C9 activity – biochemical, luminescence, ADME assay, primary screen. P11712. CYP2C9 Supersomes, luciferin-H conversion. inhibition, % at 5 µM. hit rate 20% among 96,000;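 active = blocking of liver enzyme CYP2C9 beyond about 50% at 5 µM, limit read from the data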
MRP1 act: H69AR viability gain despite doxorubicin, primary screen, MRP-1 activator project, H69AR cells, CellTiter-Glo; viability rescue; viability increase, % at 10 µM; hit rate 0.61% among 140,000; AID 799, 2007;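 active = viability gain under doxorubicin at or above a set limit, the compound median plus 3 SD, cut at about 4.7% in these data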;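 also: MRP-1 overexpressing cells given doxorubicin 25 µM after compound pretreatment; 18-22 h compound pretreatment then 72 h with doxorubicin before readout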
CYP2C19 act: human CYP2C19 activators, primary screen, biochemical, luminescence. recombinant CYP2C19, luciferin-H EGE luminescence; hits give high values; 0 = fully inhibited enzyme, 1 = untreated enzyme. Cytochrome P450 2C19 (Homo sapiens), P33261. AID 1025, 2008. activation factor at 5 µM. 96,000 tested, under 10 active;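 active = activation factor of at least 2 at 5 µM in the primary screen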
Target sequence (P33261 whole entry, looked up): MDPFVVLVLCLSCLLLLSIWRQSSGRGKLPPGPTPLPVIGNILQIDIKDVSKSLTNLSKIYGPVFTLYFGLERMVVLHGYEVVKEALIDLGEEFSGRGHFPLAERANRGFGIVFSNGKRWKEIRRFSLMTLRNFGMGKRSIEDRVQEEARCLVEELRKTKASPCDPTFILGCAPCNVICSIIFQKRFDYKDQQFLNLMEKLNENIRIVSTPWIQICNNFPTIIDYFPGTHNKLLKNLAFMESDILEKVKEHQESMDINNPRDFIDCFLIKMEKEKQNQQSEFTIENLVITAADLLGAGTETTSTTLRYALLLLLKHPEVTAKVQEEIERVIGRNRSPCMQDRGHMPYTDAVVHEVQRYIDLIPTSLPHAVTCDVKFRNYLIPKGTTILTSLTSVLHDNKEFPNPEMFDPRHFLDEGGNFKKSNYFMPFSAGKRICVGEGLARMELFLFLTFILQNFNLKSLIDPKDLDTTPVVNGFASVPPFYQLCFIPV
MRP reversal: reversal of MRP1-mediated doxorubicin resistance, primary screen, H69AR cells, doxorubicin co-treatment. H69AR cells + 2 uM doxorubicin, CellTiter-Glo, 72 h. differential viability (reversal), % at 10 µM. hit rate 0.04% among 85,000. AID 602, 2007;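 active = viability drop by adding the cancer drug above about 55%, with treated viability meeting a 40% cutoff, limit read from the data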;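 also: larger differential means the compound sensitizes cells more to doxorubicin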
CYP2C19 inh: blockers of cytochrome P450 2C19 activity – biochemical, luminescence, ADME assay, primary screen; P33261; CYP2C19 Supersomes, luciferin-H EGE luminescence, 30 min; inhibition, % at 5 µM; hit rate 21% among 96,000; AID 778, 2007;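 active = CYP2C19 inhibition above a set limit at 5 µM in the primary screen, cut at about 50% in these data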
Numbers stand for hits; i = inactive; nt = no result given. This is a sample that favours compounds with a hit; in the whole collection about 21% have one here.

SMILES	CYP2C9 activ	CYP2C9 inh	MRP1 act	CYP2C19 act	MRP reversal	CYP2C19 inh
COc1ccc(/C(O)=C2/C(=O)C(=O)N(Cc3cccnc3)C2c2ccco2)cc1OC (centres undefined)	i	i	i	i	i	i
Cc1ccc(C(NC(N)=O)c2ccccc2)cc1 (centres undefined)	i	63	i	i	i	97
Cc1cccc(NC(=O)CSc2nnc(CSc3nc(C)cc(C)n3)n2Cc2ccco2)c1	i	i	i	i	i	i
CCOC(=O)c1oc2ccc(Br)cc2c1NC(=O)CN1CCN(C)CC1	i	i	i	i	i	i
CCOc1cc(C=O)ccc1OCCSc1ccc(C)cc1	i	69.7	i	i	nt	76.7
COc1cccc(-c2nnc(SCc3nc4ccccc4s3)n2C)c1	i	i	i	i	nt	81
c1ccc(-c2oc3ncnc(NCCCN4CCOCC4)c3c2-c2ccccc2)cc1	i	94	i	i	i	90
Cc1cc(C)n(-c2ccc(Cl)c(C(=O)Nc3ccc(OC(F)(F)F)cc3)n2)n1	nt	nt	i	nt	nt	nt
Cc1cc(C(F)(F)F)n2ncc(C(=O)O)c2n1	2	i	i	i	i	i
O=C(NNC(=O)C1CCN(S(=O)(=O)c2ccc(Cl)cc2)CC1)c1ccccc1	nt	nt	i	nt	nt	nt
CC(C)(C)C(=O)Nc1nnc(SCC(=O)NCc2ccco2)s1	nt	nt	i	nt	nt	nt
CCN(Cc1ccccc1)S(=O)(=O)c1ccc(C(=O)Nc2nnc(-c3ccccc3OC)o2)cc1	i	70.1	i	i	i	i
CCOc1ccc(CC2S/C(=N/c3ccccn3)NC2=O)cc1 (centres undefined)	i	i	i	i	i	72
c1ccc(C(c2ccccc2)c2nc(-c3cccnc3)no2)cc1	i	96	i	i	nt	86
CCCCN(C)CCC(=O)Nc1ccc(C)cc1	nt	nt	i	nt	nt	nt
CCN(CC)CCOC(=O)C1c2ccccc2Oc2ccccc21	i	i	i	i	i	i
COCCN(CC(=O)Nc1ccccc1)S(=O)(=O)c1ccc(S(=O)(=O)N2CCCC2)cc1	i	73.4	i	i	i	i
c1ccc(-c2nnc(CN3CCCc4ccccc43)o2)cc1	i	76.2	i	i	i	77.9
Cc1cc(C)cc(N(C(=O)C(F)(F)F)C(C(=O)NC2CCCCC2)c2cccs2)c1 (centres undefined)	i	i	i	i	nt	i
CC1(O)N(Cc2ccccc2)C(=O)OC12CCCCC2 (centres undefined)	i	i	i	i	i	74
CCCOc1ccc(C(CC(=O)O)NC(=O)c2ccc3c(c2)OCO3)cc1 (centres undefined)	i	i	i	i	nt	i
Cn1c(O)c(C2=c3ccccc3=NC2=O)sc1=Nc1ccc(Cl)cc1	nt	nt	i	nt	i	nt
S=c1[nH]nc(COc2ccc(Cl)cc2)o1	i	i	4.9	i	i	i
Cc1csc2nc(CNC(=O)c3cccc(C(F)(F)F)c3)cn12	2	i	i	i	i	i
O=C(COC(=O)C1CCCN1C(=O)c1cccs1)c1ccccc1 (centres undefined)	i	i	i	i	i	88
SMILES	CYP2C9 activ	CYP2C9 inh	MRP1 act	CYP2C19 act	MRP reversal	CYP2C19 inh
Cc1ccc(Nc2nnc(SC(C)C(=O)Nc3c(C)n(C)n(-c4ccccc4)c3=O)s2)cc1 (centres undefined)	nt	nt	i	nt	nt	nt
CCN(CC)S(=O)(=O)c1ccc(NC2c3ccccc3C(=O)N2Cc2ccco2)cc1 (centres undefined)	i	92.2	i	i	i	i
COc1ccc(-c2cnn(-c3ccccc3)c2N)cc1OC	2.2	i	i	i	i	i
CC(O/N=C/c1ccc(OC(F)F)cc1)C(=O)Nc1cccc(S(=O)(=O)N2CCOCC2)c1 (centres undefined)	nt	nt	i	nt	nt	nt
COc1cc(S(=O)(=O)N2CCN(C)CC2)c(OC)cc1Br	i	i	i	i	i	i
COc1ccc(C(C(=O)NC(C)(C)C)N(C(=O)CNC(=O)c2cccs2)c2ccc(C(C)C)cc2)cc1OC (centres undefined)	nt	nt	i	nt	nt	nt
CS/C(=N\S(=O)(=O)c1cccs1)NC(=O)CSc1nc2ccccc2s1	i	100.3	i	i	i	79.9
CCn1c(C(O)c2cccc(OC)c2OC)nc2ccccc21 (centres undefined)	i	i	i	i	i	87.1
CC1(C)Cc2noc(N)c2C(C)(C)N1OC(=O)c1scc2c1OCCO2	i	i	i	i	i	50.9
Cc1ccc(NC(=O)c2ccc3c(c2)OCCO3)cc1S(=O)(=O)Nc1cccc(Cl)c1	nt	nt	i	nt	nt	nt
CCn1c(SCC(=O)Nc2cccc(C)c2)nc2c(c1=O)SC(C)C2 (centres undefined)	i	75	i	i	i	i
COc1nc(-c2ccc(C)cc2)ccc1-c1noc(-c2cccnc2)n1	i	i	nt	i	i	i
O=C(CSc1nnnn1-c1ccccc1)N1CCc2ccccc2C1	i	i	i	i	i	64.8
Cn1c(SCC(=O)NCc2ccc3c(c2)OCO3)nnc1C1COc2ccccc2O1 (centres undefined)	i	i	i	i	i	i
COc1ccc(OC)c(Nc2nc(-c3sc(NC(=O)CC(C)C)nc3C)cs2)c1	i	78	i	i	nt	i
CCOC(=O)c1nnn(-c2nonc2N)c1CN1CCCCCC1	i	i	i	i	i	i
Cc1cccc(-n2ncc(C#N)c2N)c1	i	i	i	i	i	i
O=C(NC(=S)NCc1ccccc1)c1ccccc1F	i	i	i	i	nt	i
CCS(=O)(=O)c1ccc(S(=O)(=O)CC)s1	i	i	i	i	i	i
O=[N+]([O-])c1cccc(/C=N/Nc2cc(Cl)nc(-c3ccccc3)n2)c1	i	i	i	i	nt	i
CC(=O)C1=C(C)NC(C)=C(C(C)=O)C1c1ccc(-c2ccccc2Cl)o1	i	97	i	i	i	86
O=C(CNS(=O)(=O)c1ccccc1)N/N=C\c1ccc(Cl)cc1	nt	nt	i	nt	nt	nt
O=C(NCc1ccc2c(c1)OCO2)C1CCN(S(=O)(=O)N2CCCCC2)CC1	nt	nt	i	nt	nt	nt
COc1cc2[nH]c(=O)n(CCCCCC(=O)N3CC=C(c4ccccc4)CC3)c(=O)c2cc1OC	i	60.6	i	i	nt	82.8
CC1CCc2c(sc3ncnc(NCCCOC(C)C)c23)C1 (centres undefined)	i	89	i	i	nt	98
SMILES	CYP2C9 activ	CYP2C9 inh	MRP1 act	CYP2C19 act	MRP reversal	CYP2C19 inh
C=CCN1/C(=C(\C#N)C2=NS(=O)(=O)c3ccccc32)N(C)c2ccccc21	i	i	i	i	nt	54.7
Cc1nn(-c2ccccc2)c2sc(C(=O)O)cc12	i	i	i	i	nt	i
O=C(COc1ccccc1)N1CCN(S(=O)(=O)c2ccc(Cl)cc2)CC1	i	i	i	i	i	i
O=C(c1cc2ccccc2oc1=O)N(Cc1ccc2c(c1)OCO2)Cc1ccco1	i	92.1	i	i	i	96.5
COc1cccc(-n2c(Cc3cc(=O)[nH]c(=O)[nH]3)nnc2SCC(=O)N2CCC(C)CC2)c1	i	i	i	i	i	i
CCC(Sc1ncnc2sc(C)c(C)c12)C(=O)OC (centres undefined)	i	93	i	i	i	65
